Calls of active or inactive are those of the source. Calls come from the whole dose curve; as a rule, active = well fitted activation curve with a large enough effect; inconclusive = small, poorly fitted or top-dose-only effect; inactive = no such curve, though single readings can be large or run the other way.
assay: Confirmatory qHTS for Identification of Small Molecule Activators of Huntingtin-Antisense Promoter Activity; details: HEK293 HTT-AS promoter firefly luciferase reporter, 24 h; series mostly up to 57.5 µM
Summary of the method: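 Activity normalized between vehicle control (0%) and zero RLU (-100%) from firefly luminescence (Dual-Glo). Compounds, up to 57.5 uM final, incubated 24 h at 37C on HEK293 reporter cells plated 24 h earlier.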

Potency, inactive:
Cc1cc(C)c(/C=C/c2onc(C)c2S(=O)(=O)N2CCC(C(=O)NCc3ccco3)CC2)c(C)c1
COc1cccc(OCc2nc3ccccc3n2CCOc2ccccc2)c1
O=C(Nc1ccc(OC(F)(F)F)cc1)C(NS(=O)(=O)c1cccc2nsnc12)c1ccccc1 (stereo not drawn)
O=C(c1cccs1)N(Cc1cccnc1)c1nc2c(F)cc(F)cc2s1
COc1cc(OC)c(N(C)C(=O)c2cn(C3CCCC3)c(=O)c3c2c2ccccc2n3C)cc1Cl
CCc1ccc(CNC(=O)Cn2ccc3cc(S(=O)(=O)N4CCCCCC4)ccc32)cc1
O=C(Nc1cccc(Cl)c1)c1c(NC(=O)C(F)(F)F)sc2c1CCCC2
COc1ccc(S(=O)(=O)N(CCc2ccccc2)CC(=O)Nc2cc(C)cc(C)c2)cc1OC
Cc1ccc(C)c(NC(=O)C(=O)NCC(c2cccnc2)N2CCN(c3ccc(F)cc3)CC2)c1 (stereo not drawn)
CCN1C(=O)c2ccccc2Sc2ccc(NC(=O)Nc3cccc([N+](=O)[O-])c3C)cc21
Clc1ccc(N2CCN(c3ncnc4c3nc3n4CCCC3)CC2)cc1
O=C(Nc1ccc(F)c(Cl)c1)C1CCN(S(=O)(=O)c2ccc3c(c2)CCCN3C(=O)C2CCC2)CC1
CC(=O)N1CCCc2cc(S(=O)(=O)N3CCCC(C(=O)N4CCN(c5ccccc5)CC4)C3)ccc21 (stereo not drawn)
O=C(Nc1ccc(Br)cc1)c1cc(S(=O)(=O)NC2CCCC2)ccc1F
CCC(C(=O)NCCc1cc(OC)ccc1OC)n1nc(C)c2c(C)n(-c3ccccc3)nc2c1=O (stereo not drawn)
Cc1nc2sccn2c(=O)c1S(=O)(=O)Nc1ccc(N2CCOCC2)c(Cl)c1
Cc1ccc(C(=O)Nc2nc(-c3nnn(-c4cccc(Cl)c4C)c3C)ns2)cc1C
Cc1cccc(NC(=O)c2c(NC(=O)C(F)(F)F)sc3c2CCCCC3)c1
COc1ccc(-c2nnc(C3CCN(C(=O)c4ccccc4F)CC3)o2)cc1
Cc1ccc(Cl)cc1-n1ncc2c(Nc3cccc(C)c3C)ncnc21
Cc1cc(C)cc(NC(=O)C2CCCN2S(=O)(=O)c2ccc3c(c2)CCCC(=O)N3)c1 (stereo not drawn)
COc1ccc(C(=O)NCC(c2cccnc2)N2CCc3ccccc32)cc1 (stereo not drawn)
O=C(CN1C(=O)C2(SCC(=O)N2c2ccc(F)c(F)c2)c2ccccc21)Nc1cccc(Cl)c1 (stereo not drawn)
CCCc1cc(N2CCN(c3ccccc3F)CC2)n2cnnc2n1
O=C(O)c1ccc2c(c1)N(Cc1ccc(F)cc1)C(=O)c1ccccc1S2=O (stereo not drawn)
COc1cc(Nc2ncc3c(n2)CCN(Cc2cc(F)cc(F)c2)C3)cc(OC)c1
CCCCOc1ccc(C(=O)Nc2ccc3c(c2)CCCN3S(=O)(=O)c2ccc(C)cc2)cc1
CCOc1ccc(S(=O)(=O)NCCc2sc3nc(-c4ccc(C)cc4)nn3c2C)cc1
COc1ccccc1CNC(=O)c1oc2ccc(S(=O)(=O)N3CCCCC3)cc2c1C
COc1ccccc1C(=O)Nc1nc2n(n1)C(c1ccc(F)cc1)C=C(c1ccc(Cl)cc1)N2 (stereo not drawn)
CCCc1cc(N2CCN(c3ccccc3)CC2)n2cnnc2n1
COc1ccc(S(=O)(=O)NCCc2sc3nc(-c4ccc(C)cc4)nn3c2C)cc1F
CCOc1ccc(C(=O)Nc2ccc(S(=O)(=O)N3CCCCC3c3cccnc3)cc2)cc1 (stereo not drawn)
O=C1C2=C(Nc3ccccc3SC2c2ccc(C(F)(F)F)cc2)c2ccccc21 (stereo not drawn)
CCCCCNS(=O)(=O)c1ccc(N2CCCCS2(=O)=O)cc1
O=C(NCCc1nc2ccccc2n1CCCOc1ccc(Cl)cc1)C1CCCCC1
COc1ccc(-c2ccc3ncc4c(c3c2)n(-c2ccc(N3CCNCC3)c(C(F)(F)F)c2)c(=O)n4C)cn1
O=C(Nc1cc(Cl)cc(Cl)c1)c1ccc(F)c(S(=O)(=O)N2CCc3ccccc32)c1

From PubChem BioAssay AID1508622 (National Center for Advancing Translational Sciences (NCATS), 2021)
